Data taken from PubChem BioAssay (NCATS).
“And” between values parts separate entries of the source, which are not always exact repeats. Identical values can stand only once. Results filed as inconclusive are left out. The source made the active and inactive calls. Unless noted, the call rests on the fitted dose curve; in most records, active means well fitted curve in the direction sought with a large enough effect; inconclusive means small, poorly fitted or top-dose-only effect, or another doubt; inactive means no such curve, though single readings can be large; an effect the other way counts as inactive or inconclusive.

Assays:
[1] = qHTS assay for measurement of the activity of small molecule inhibitors on Zika virus induced Caspase-3 activity in human iPSC derived neural progenitor cells (hNPCs) (AID 1224857); further: % of control where 0% means no effect; nearly all actives have a fitted effect of over 65% in size
Procedure, shortened: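 Zika virus (2 FFU/cell) infection of human iPSC-derived NPCs, 6 h, following 1 h compound preincubation. Read-out: Caspase-Glo 3/7 luminescence.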

[2] = qHTS assay for measurement of the activity of small molecule inhibitors on Zika virus induced Caspase-3 activity in human astrocytoma cells (AID 1224859);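 further: plate controls were ZIKV-infected untreated cells for no effect and uninfected cells for full effect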
Procedure, shortened: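 Caspase activation in ZIKV-infected SNB-19 cells (2 FFU/cell, 6 h) measured by Caspase-Glo 3/7 luminescence after 30 min RT; compound pre-incubated 1 h; normalised to uninfected and infected controls.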

[3] = qHTS assay to identify small molecule inhibitors of chordoma cells - UCH-1 (AID 1259355); further: on the % scale 0 is the no-effect control and ±100 the full control effect; nearly all actives have a fitted effect of over 55% in size
Procedure, shortened: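 Luminescent ATP read-out (CellTiter-Glo, 30min at room temperature) measured viability of UCH-1 cells exposed for 48hr to test drugs at 15 concentrations, co-dosed with a five-agent combination of auranofin, camptothecin, doxorubicin, rubitecan and topotecan.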

[4] = qHTS assay to identify small molecule inhibitors of chordoma cells - UCH-2 (AID 1259356); further: series mostly up to about 46 µM; on the % scale 0 is the no-effect control and ±100 the full control effect
[5] = P-glycoprotein substrates identified in KB-8-5-11 adenocarcinoma cell line, qHTS therapeutic library screen (AID 1346987); further: nearly all actives have a fitted effect of over 65% in size; further: potency means the concentration at half of the fitted maximal effect
Procedure, shortened: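 P-gp-mediated resistance screen: KB-8-5-11 cells treated 72 h with compounds in dose-response. CellTiter-Glo viability.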

[6] = NS1 protein of Zika virus - qHTS assay to identify small molecule inhibitors in human HEK 293 cells (AID 1347053);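 further: series mostly up to about 46 µM; plate controls were infected untreated cells for no effect and uninfected cells for full effect; nearly all actives have a fitted effect of over 55% in size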
Procedure, shortened: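 Following 20 h seeding, HEK 293 cells took compound, then 1 h later ZIKV MR766 (MOI = 0.5). Incubation ran 24 h at 37 C before TR-FRET detection of NS1; a drop in signal indicates inhibition.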

[7] = target: T1, Tyrosine-protein phosphatase non-receptor type substrate 1 (Homo sapiens) + Leukocyte surface antigen CD47 (Homo sapiens) (UniProt P78324+Q08722); experiment: CD47-SIRPalpha protein protein interaction - LANCE assay qHTS validation (AID 1347057; active means well fitted curve in the direction sought with a large enough effect in the signal ratio, with a control signal flat, not every such curve was filed as active; the % refers to the signal ratio; further: series mostly up to about 38 µM; 0% is about no effect)
Procedure, shortened: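 First, His-tagged CD47 and Eu-labelled anti-His antibody met the compound for 30 min; next, site-specifically biotinylated SIRPalpha was added for 30 min; finally streptavidin-APC was added before reading the TR-FRET ratio.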

[8] = target: T1, Tyrosine-protein phosphatase non-receptor type substrate 1 (Homo sapiens) + Leukocyte surface antigen CD47 (Homo sapiens); experiment: CD47-SIRPalpha protein protein interaction - HTRF assay qHTS validation (AID 1347058; active means well fitted curve in the direction sought with a large enough effect in the signal ratio, not every such curve was filed as active; the % refers to the signal ratio;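 further: recombinant soluble extracellular CD47 with His tag and biotinylated SIRPalpha domains; series mostly up to about 38 µM; 0% is about no effect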)
Procedure, shortened: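 TR-FRET read (Ch1/Ch2 ratio) of soluble extracellular CD47 and Avi-biotinylated SIRPalpha domains in PBS pH 7.4 with 0.05% IGEPAL; 7-point compound titration. Sequential 30 min room-temperature steps; non-biotinylated SIRPalpha as control inhibitor.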

[9] = target: Atrial natriuretic peptide receptor 1 (Homo sapiens) (UniProt P16066); experiment: Natriuretic polypeptide receptor (hNpr1) antagonism - Pilot screen (AID 1347049; calls by dose curve;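 further: agonist-evoked cGMP luminescence read 20 min after hNppA addition; series mostly up to about 58 µM; on the % scale 0 is the no-effect control and ±100 the full control effect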)
Procedure, shortened: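 HEK293 cells co-expressing hNpr1 and the GloSensor pGS-40F cGMP luciferase sensor were preloaded with 2% GloSensor reagent for 2 h. Compounds were added for 30 min at room temperature, then cells were stimulated with 0.1 nM hNppA for 20 min before luminescence readout.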

[10] = target: Atrial natriuretic peptide receptor 2 (Homo sapiens) (UniProt P20594); experiment: Natriuretic polypeptide receptor (hNpr2) antagonism - Pilot subtype selectivity assay (AID 1347050; calls by dose curve; further: on the % scale 0 is the no-effect control and ±100 the full control effect)
Procedure, shortened: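 cGMP-sensor HEK293/hNpr2 cells; 2% GloSensor reagent 2 h RT; compounds 30 min; baseline luminescence read; 1 nM hNppC agonist 20 min RT; final luminescence read by CCD camera. Antagonism = reduced post-agonist signal.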

[11] = Identifying Small Molecule Inhibitors of Pancreatic Cancer Stem Cells (A2780, Spheroid) (AID 1259357);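 further: spheroids pre-formed over 14 days in stem cell medium on hydrogel; compound exposure lasted 48 h before the ATP luminescence read; 100% = DMSO treated cells and 0% = wells without cells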
Procedure, shortened: (§1)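 Pre-formed 14-day tumor spheroids or adherent cells dosed and incubated 48 h, 37C, 5% CO2. Viability assessed by CellTiter-Glo.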

[12] = Identifying Small Molecule Inhibitors of Pancreatic Cancer Stem Cells (SN12C, Adherent) (AID 1259358);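 further: cell survival measured after 48 h of compound exposure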
Procedure, shortened: (§2)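 After a 4 h attachment period, compounds were pinned into wells and cultures held 48 h under standard incubator conditions. Viability was then measured as CellTiter-Glo luminescence following 10 min at room temperature.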

[13] = Identifying Small Molecule Inhibitors of Pancreatic Cancer Stem Cells (SN12C, Spheroid) (AID 1259360);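 further: 100% = DMSO-treated cells and 0% = wells without cells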
Procedure, shortened: as §1

[14] = Identifying Small Molecule Inhibitors of Pancreatic Cancer Stem Cells (A278, Adherent) (AID 1259361);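 further: viability read after 48 h compound exposure; 100% = DMSO-treated cells and 0% = cell-free media-only wells; nearly all actives have a fitted effect of over 35% in size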
Procedure, shortened: as §2

T1 sequence (P78324 whole entry, looked up): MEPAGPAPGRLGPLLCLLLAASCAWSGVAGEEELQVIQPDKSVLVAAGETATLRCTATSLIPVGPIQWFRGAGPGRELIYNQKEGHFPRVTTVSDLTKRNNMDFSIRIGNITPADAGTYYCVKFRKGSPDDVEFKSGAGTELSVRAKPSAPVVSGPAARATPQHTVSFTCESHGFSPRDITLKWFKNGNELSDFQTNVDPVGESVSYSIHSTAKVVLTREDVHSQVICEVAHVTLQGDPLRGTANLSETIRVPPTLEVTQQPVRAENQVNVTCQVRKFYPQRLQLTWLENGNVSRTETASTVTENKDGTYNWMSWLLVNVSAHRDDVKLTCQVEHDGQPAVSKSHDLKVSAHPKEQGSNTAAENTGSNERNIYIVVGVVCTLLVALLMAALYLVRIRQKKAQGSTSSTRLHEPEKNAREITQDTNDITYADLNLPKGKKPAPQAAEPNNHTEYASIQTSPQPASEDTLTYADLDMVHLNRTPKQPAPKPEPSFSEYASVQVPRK
T1 sequence (Q08722 whole entry, looked up): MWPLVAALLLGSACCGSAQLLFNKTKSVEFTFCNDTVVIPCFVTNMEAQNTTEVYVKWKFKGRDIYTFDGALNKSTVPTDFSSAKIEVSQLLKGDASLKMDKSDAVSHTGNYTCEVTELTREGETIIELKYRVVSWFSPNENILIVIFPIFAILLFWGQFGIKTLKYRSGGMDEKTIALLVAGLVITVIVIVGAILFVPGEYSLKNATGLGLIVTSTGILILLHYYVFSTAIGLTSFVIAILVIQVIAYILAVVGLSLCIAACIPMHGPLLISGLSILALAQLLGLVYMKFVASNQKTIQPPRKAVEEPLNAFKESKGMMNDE
Chain of Atrial natriuretic peptide receptor 2 (Homo sapiens) (P20594 whole entry, looked up): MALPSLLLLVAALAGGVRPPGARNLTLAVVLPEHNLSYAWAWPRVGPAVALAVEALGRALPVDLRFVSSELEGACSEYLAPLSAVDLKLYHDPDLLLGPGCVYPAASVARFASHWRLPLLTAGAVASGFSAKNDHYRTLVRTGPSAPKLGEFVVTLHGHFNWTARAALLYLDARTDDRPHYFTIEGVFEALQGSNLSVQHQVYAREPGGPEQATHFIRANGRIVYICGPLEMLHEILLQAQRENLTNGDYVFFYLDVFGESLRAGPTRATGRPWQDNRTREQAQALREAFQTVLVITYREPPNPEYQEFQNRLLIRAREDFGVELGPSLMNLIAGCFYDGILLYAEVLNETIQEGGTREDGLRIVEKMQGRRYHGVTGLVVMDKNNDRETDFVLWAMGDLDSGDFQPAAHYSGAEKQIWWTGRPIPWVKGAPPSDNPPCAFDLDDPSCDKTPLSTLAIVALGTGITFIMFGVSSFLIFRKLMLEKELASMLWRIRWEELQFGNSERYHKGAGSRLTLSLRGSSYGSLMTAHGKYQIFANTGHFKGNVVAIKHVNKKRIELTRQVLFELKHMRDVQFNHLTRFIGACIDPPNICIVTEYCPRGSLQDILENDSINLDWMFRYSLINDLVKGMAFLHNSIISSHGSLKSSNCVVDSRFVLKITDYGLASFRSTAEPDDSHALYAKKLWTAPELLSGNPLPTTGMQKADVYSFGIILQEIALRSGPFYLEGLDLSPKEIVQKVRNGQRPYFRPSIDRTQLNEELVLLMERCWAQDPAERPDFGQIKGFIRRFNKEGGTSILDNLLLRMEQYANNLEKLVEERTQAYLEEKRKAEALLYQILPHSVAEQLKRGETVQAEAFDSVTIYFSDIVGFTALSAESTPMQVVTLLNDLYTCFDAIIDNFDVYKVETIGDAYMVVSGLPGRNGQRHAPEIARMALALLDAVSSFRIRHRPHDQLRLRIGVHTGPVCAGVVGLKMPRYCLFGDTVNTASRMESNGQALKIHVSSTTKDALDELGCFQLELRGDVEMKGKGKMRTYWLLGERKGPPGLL
Chain of Atrial natriuretic peptide receptor 1 (Homo sapiens) (P16066 whole entry, looked up): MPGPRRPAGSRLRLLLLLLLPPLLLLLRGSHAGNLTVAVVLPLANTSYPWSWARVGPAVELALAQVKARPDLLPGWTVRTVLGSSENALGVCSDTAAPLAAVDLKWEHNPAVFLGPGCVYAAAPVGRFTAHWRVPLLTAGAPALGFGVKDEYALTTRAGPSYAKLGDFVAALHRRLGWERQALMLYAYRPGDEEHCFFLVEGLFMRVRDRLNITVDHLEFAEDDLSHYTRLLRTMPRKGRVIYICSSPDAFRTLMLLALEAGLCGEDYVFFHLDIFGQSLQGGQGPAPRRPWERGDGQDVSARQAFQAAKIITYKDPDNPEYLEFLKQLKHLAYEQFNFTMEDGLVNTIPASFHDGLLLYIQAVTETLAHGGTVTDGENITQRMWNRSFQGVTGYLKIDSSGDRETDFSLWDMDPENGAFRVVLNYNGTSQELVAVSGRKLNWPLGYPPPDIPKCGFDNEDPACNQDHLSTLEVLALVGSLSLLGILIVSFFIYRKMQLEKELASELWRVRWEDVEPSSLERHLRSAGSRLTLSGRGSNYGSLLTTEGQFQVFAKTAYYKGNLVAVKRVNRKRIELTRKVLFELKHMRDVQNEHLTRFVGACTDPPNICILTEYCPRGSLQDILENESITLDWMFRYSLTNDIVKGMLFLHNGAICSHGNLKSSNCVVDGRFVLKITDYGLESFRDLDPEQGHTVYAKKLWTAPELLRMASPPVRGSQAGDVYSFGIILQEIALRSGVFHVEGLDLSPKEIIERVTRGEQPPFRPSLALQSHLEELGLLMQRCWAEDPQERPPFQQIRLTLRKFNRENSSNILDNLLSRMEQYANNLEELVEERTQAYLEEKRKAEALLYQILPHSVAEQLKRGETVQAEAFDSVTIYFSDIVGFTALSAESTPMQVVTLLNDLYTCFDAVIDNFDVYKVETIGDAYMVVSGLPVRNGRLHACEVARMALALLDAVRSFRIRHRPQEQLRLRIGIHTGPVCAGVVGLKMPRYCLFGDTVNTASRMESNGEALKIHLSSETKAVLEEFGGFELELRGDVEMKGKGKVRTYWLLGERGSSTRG

CCC(=O)Nc1ccc(O)cc1
inactive: outcome [1] | outcome [2] | Potency [3] | outcome [4] | Potency [5] | Potency [6]

CCCCN1CCCC[C@H]1C(=O)Nc1c(C)cccc1C
inactive: outcome [1] | outcome [2] | Potency [3] | outcome [4] | Potency [5] | Potency [6]

CC[C@@]1(c2ccccc2)NC(=O)N(C)C1=O
inactive: outcome [1] | outcome [2] | Potency [3] | outcome [4] | Potency [5] | Potency [6]

CCN(CC)CCSC(=O)C(c1ccccc1)c1ccccc1
inactive: outcome [1] | outcome [2] | Potency [3] | outcome [4] | Potency [5] | Potency [6]

Nc1ccc(S(=O)(=O)Nc2ccccc2)cc1
inactive: outcome [1] | outcome [2] | Potency [3] | outcome [4] | Potency [5] | Potency [6]

NC(=O)NC(=O)Cc1ccccc1
inactive: outcome [1] | outcome [2] | Potency [3] | outcome [4] | Potency [5] | Potency [6]

O=C(O)CN1C(=O)c2cccc3cccc(c23)C1=O
inactive: outcome [1] | outcome [2] | Potency [3] | outcome [4] | Potency [5] | Potency [6]

CC1(C)[C@@H]2CC[C@@]1(C)C(=O)C2
inactive: outcome [1] | outcome [2] | Potency [3] | outcome [4] | Potency [5] | Potency [6]

CC12CCC(CC1)C(C)(C)O2
inactive: outcome [1] | outcome [2] | Potency [3] | outcome [4] | Potency [5] | Potency [6]

CC1(C)Oc2ccc(C#N)cc2[C@@H](N2CCCC2=O)[C@@H]1O
inactive: outcome [1] | outcome [2] | Potency [3] | outcome [4] | Potency [5] | Potency [6]

CCCc1c(OCCCCc2nn[nH]n2)ccc(C(C)=O)c1O
inactive: outcome [1] | outcome [2] | Potency [3] | outcome [4] | Potency [5] | Potency [6]

O=C(O)Cc1sc(-c2ccccc2)nc1-c1ccc(Cl)cc1
inactive: outcome [1] | outcome [2] | Potency [3] | outcome [4] | Potency [5] | Potency [6]

O=C1O[C@H](CO)[C@@H](O)[C@H](O)[C@H]1O
inactive: outcome [1] | outcome [2] | Potency [3] | outcome [4] | Potency [5] | Potency [6]

CCCCc1ncc(/C=C(\Cc2cccs2)C(=O)O)n1Cc1ccc(C(=O)O)cc1
inactive: outcome [1] | outcome [2] | Potency [3] | outcome [4] | Potency [5] | Potency [6] | outcome [7]

C[C@H]1O[C@@H](n2cc(F)c(=O)[nH]c2=O)[C@H](O)[C@@H]1O
inactive: outcome [1] | outcome [2] | Potency [3] | outcome [4] | Potency [5] | Potency [6] | outcome [7] | outcome [8]

NCCNCCNCCNCCN
inactive: activity change, negative = inhibition [1] -1.07% [at 9.06 µM] | activity change, negative = inhibition [2] 14.1% [at 9.06 µM] | Potency [3] | outcome [4] | Potency [5] | activity change, negative = inhibition [6] -10.7% [at 9.2 µM]

COC(=O)[C@H]1[C@H]2C[C@@H]3c4[nH]c5cc(OC)ccc5c4CCN3C[C@H]2C[C@@H](OC(=O)COc2ccc(OC)cc2)[C@@H]1OC
inactive: outcome [1] | outcome [2] | Potency [3] | outcome [4] | Potency [6]

CN1[C@@H]2CC(OC(=O)[C@H](CO)c3ccccc3)C[C@H]1[C@@H]1O[C@@H]12 (some centres undefined)
inactive: outcome [1] | outcome [2] | Potency [3] | outcome [4] | Potency [6]

COCCOC(=O)C1=C(C)NC(C)=C(C(=O)OC/C=C/c2ccccc2)C1c1cccc([N+](=O)[O-])c1 (centres undefined)
inactive: outcome [1] | outcome [2] | Potency [3] | outcome [4] | outcome [9] | Potency [10] | outcome [7]

c1ccc(CN(CC2=NCCN2)c2ccccc2)cc1
inactive: outcome [1] | outcome [2] | Potency [3] | outcome [4] | Potency [5] | Potency [6]

O=C1NC(=O)[C@@]2(CCOc3ccc(F)cc32)N1
inactive: outcome [1] | outcome [2] | Potency [3] | outcome [4] | Potency [6] | outcome [7] | outcome [8]

CCOC(=O)c1ccc(O)cc1
inactive: outcome [1] | outcome [2] | Potency [3] | outcome [4] | Potency [5] | Potency [6]

CC(=O)O[C@@]12CO[C@@H]1C[C@H](O)[C@@]1(C)C(=O)[C@H](O)C3=C(C)[C@@H](OC(=O)[C@H](O)[C@@H](NC(=O)OC(C)(C)C)c4ccccc4)C[C@@](O)([C@@H](OC(=O)c4ccccc4)[C@H]21)C3(C)C
inactive: outcome [1] | outcome [2] | Potency [3] | outcome [11] | outcome [12] | outcome [13] | IC50 (viability decrease) [14] | Potency [6]
active: Potency [5] 6.51 µM and 4.11 µM

CN1CCC[C@@H]1Cc1c[nH]c2ccc(CCS(=O)(=O)c3ccccc3)cc12
inactive: outcome [1] | outcome [2] | Potency [3] | outcome [4] | Potency [5] | Potency [6] | outcome [7] | outcome [8]

CS(=O)(=O)c1ccc([C@@H](O)[C@@H](CF)NC(=O)C(Cl)Cl)cc1
inactive: outcome [1] | outcome [2] | Potency [3] | outcome [4] | Potency [5] | Potency [6]

CC[N+](CC)(CC)CCOc1ccc(/C=C/c2ccccc2)cc1
inactive: outcome [1] | outcome [2] | Potency [3] | outcome [4] | Potency [5] | Potency [6]

O=Cc1ccccc1C=O
inactive: outcome [1] | outcome [2] | Potency [3] | outcome [4] | Potency [6]

Cc1ncc([N+](=O)[O-])n1CC(O)CCl (centres undefined)
inactive: outcome [1] | outcome [2] | Potency [3] | Potency [5]

O=C(Oc1ccccc1C(=O)O)c1ccccc1O
inactive: outcome [1] | outcome [2] | Potency [3] | outcome [4] | Potency [5] | Potency [6]
